PubChem BioAssay (NCATS)
“And” between values parts separate entries of the source, which are not always exact repeats. Equal entries are not always repeated. Records with an inconclusive call do not appear. Where a call stands in place of a potency, no number is given. Some compounds were tested as several samples or in several runs, with calls that do not always agree. The source made the active and inactive calls. Unless noted, calls follow the shape of the dose curve; as a rule, active = well fitted curve in the direction sought with a large enough effect; inconclusive = small, poorly fitted or top-dose-only effect, or another doubt; inactive = no such curve, though single readings can be large; an effect the other way counts as inactive or inconclusive.

Legend:
[1] = molecular target: Cytochrome P450 2D6 (Homo sapiens) (UniProt P10635); assay: Cytochrome P450 family 2 subfamily D member 6 (CYP2D6) small molecule antagonists: luciferase biochemical (cell-free) qHTS assay (AID 1645840; active = well fitted curve in the direction sought with a large enough effect in the repeat runs; an effect the other way counts as inactive or inconclusive; also: nearly all actives have a fitted effect of over 55% in size; also: potency is read from the fitted curve at half-maximal effect)
Procedure, shortened: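 P450-Glo luminescent screen: recombinant CYP2D6 enzyme–proluciferin substrate mix preincubated with compound 10 min at room temperature, then NADPH regeneration added for 1 h at room temperature. Detection reagent added for 20 min; luciferin light read as relative luminescence units.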

[2] = molecular target: Cytochrome P450 2C9 (Homo sapiens) (UniProt P11712); assay: Cytochrome P450 family 2 subfamily C member 9 (CYP2C9) small molecule antagonists: luciferase biochemical (cell-free) qHTS assay (AID 1645842; active = well fitted curve in the direction sought with a large enough effect in the repeat runs; an effect the other way counts as inactive or inconclusive; also: nearly all actives have a fitted effect of over 55% in size; also: potency is read from the fitted curve at half-maximal effect)
Procedure, shortened: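 Luminescence, after 20 min with luciferin detection reagent, reflected CYP2C9 turnover during a 1 h NADPH-driven reaction at 37C. Enzyme-substrate mix contained 0.4% bovine serum albumin and was preincubated with compound 10 min at room temperature.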

[3] = Primary qHTS for inhibitors of nuclear receptor binding SET domain protein 2 (NSD2) in an isogenic RCH-ACV NSD2 p.E1099K mutant (9B) (AID 1645876); also: nearly all actives have a fitted effect of over 70% in size; also: potency is read from the fitted curve at half-maximal effect
[4] = Primary qHTS for inhibitors of nuclear receptor binding SET domain protein 2 (NSD2) in an RCH-ACV wild type WT cells (2C) (AID 1645877); also: nearly all actives have a fitted effect of over 70% in size; also: potency is read from the fitted curve at half-maximal effect
[5] = molecular target: Rap guanine nucleotide exchange factor 3 (Homo sapiens) (UniProt O95398); assay: Confirmatory qHTS for antagonist of cAMP-regulated guanine nucleotide exchange factor 3 (EPAC1) (AID 1645880); also: nearly all actives have a fitted effect of over 55% in size
Procedure, shortened: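 Nucleotide exchange uses 100 nM EPAC1, 250 nM RAP1B-BODIPY-GDP and 50 uM GDP, with compounds in a concentration-titration series. After 5 min at room temperature, fluorescence (480 nm ex/540 nm em) is read every 5 min for 30 min. Data are normalized to control ATA and DMSO.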

[6] = molecular target: Rap guanine nucleotide exchange factor 3 (Homo sapiens) (UniProt O95398); assay: Confirmatory qHTS for agonist of cAMP-regulated guanine nucleotide exchange factor 3 (EPAC1) (AID 1645881);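 also: EPAC1 catalysed release of BODIPY-GDP from Rap1B seen as fluorescence loss; nearly all actives have a fitted effect of over 75% in size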
[7] = molecular target: Rap guanine nucleotide exchange factor 4 (Homo sapiens) (UniProt Q8WZA2); assay: Confirmatory qHTS for agonist of cAMP-regulated guanine nucleotide exchange factor 4 (EPAC2) (AID 1645884);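 also: nucleotide exchange releases bodipy-GDP from Rap1 and this lowers its fluorescence; nearly all actives have a fitted effect of over 65% in size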
[8] = molecular target: Rap guanine nucleotide exchange factor 4 (Homo sapiens) (UniProt Q8WZA2); assay: Confirmatory qHTS for antagonist of cAMP-regulated guanine nucleotide exchange factor 4 (EPAC2) (AID 1645885); also: nearly all actives have a fitted effect of over 25% in size
[9] = NCATS anti-infectives library activity on HEK293 viability as a counter-qHTS vs the C. elegans viability qHTS (AID 1745854);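 also: HEK293 cells exposed to compounds for 24 hr before the viability read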
Procedure, shortened: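 Cytotoxicity in human HEK293 cells is measured by ATP-dependent CellTiter-Glo luminescence following a 24 hr incubation with titrated library compounds at 37C. Top final concentration is 41.7 uM.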

[10] = molecular target: Papain (Carica papaya) (UniProt P00784); assay: Primary qHTS assay for inhibitors of the protease papain (AID 1645873);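 also: papain turnover of Z-FR-AMC read as the AMC fluorescence gain over 10 min; series mostly up to about 50 µM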
[11] = Viability counterscreen for antagonist of constitutive androstane receptor (CAR) against the NCATS DSHEA and TCM libraries (AID 1794837);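 also: compound exposure lasted 24 h before viability reading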
Procedure, shortened: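 Cells: HepG2 line carrying CYP2B6 reporter and hCAR, seeded and attached 5 h. Then pin-transferred test substances plus agonist CITCO at 48 uM final; 24 h incubation; fluorogenic viability reagent, 1 h.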

Chain of Cytochrome P450 2C9 (Homo sapiens) (P11712 whole entry, looked up): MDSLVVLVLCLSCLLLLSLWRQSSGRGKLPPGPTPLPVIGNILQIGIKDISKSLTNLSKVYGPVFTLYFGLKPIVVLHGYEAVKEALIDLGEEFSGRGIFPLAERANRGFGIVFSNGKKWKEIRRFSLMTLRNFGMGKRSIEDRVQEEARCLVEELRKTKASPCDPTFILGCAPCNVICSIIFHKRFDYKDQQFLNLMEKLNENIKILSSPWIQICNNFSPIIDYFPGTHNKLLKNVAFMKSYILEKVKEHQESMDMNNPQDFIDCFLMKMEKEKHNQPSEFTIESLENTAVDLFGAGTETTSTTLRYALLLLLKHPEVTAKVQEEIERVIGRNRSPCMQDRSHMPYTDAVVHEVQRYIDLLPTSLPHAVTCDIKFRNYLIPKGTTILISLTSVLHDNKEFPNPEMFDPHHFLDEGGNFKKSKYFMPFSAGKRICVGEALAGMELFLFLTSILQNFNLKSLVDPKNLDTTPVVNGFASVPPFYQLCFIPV
Chain of Papain (Carica papaya) (P00784 whole entry, looked up): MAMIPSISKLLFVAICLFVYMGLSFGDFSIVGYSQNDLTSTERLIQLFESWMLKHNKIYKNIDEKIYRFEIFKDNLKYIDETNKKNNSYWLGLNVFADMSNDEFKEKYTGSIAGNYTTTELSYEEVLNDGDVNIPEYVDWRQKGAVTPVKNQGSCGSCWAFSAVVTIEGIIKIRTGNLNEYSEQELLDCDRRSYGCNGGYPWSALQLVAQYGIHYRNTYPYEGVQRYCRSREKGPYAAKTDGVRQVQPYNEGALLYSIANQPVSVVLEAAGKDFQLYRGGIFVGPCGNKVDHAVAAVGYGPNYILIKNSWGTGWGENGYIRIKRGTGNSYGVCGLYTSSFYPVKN
Chain of Cytochrome P450 2D6 (Homo sapiens) (P10635 whole entry, looked up): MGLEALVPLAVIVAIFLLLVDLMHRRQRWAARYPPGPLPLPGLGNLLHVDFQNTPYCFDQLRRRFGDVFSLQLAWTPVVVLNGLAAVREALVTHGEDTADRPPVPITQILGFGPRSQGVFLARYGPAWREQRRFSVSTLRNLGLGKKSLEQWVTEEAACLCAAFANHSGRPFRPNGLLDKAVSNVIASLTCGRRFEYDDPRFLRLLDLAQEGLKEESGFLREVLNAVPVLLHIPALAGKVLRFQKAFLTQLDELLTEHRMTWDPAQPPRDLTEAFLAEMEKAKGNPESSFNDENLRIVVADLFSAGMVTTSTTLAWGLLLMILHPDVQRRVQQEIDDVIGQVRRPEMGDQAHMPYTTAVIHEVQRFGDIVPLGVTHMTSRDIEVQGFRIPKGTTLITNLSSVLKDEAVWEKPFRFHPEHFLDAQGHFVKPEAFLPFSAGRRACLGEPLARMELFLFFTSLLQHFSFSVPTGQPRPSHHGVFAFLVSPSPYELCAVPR
Chain of Rap guanine nucleotide exchange factor 4 (Homo sapiens) (Q8WZA2 whole entry, looked up): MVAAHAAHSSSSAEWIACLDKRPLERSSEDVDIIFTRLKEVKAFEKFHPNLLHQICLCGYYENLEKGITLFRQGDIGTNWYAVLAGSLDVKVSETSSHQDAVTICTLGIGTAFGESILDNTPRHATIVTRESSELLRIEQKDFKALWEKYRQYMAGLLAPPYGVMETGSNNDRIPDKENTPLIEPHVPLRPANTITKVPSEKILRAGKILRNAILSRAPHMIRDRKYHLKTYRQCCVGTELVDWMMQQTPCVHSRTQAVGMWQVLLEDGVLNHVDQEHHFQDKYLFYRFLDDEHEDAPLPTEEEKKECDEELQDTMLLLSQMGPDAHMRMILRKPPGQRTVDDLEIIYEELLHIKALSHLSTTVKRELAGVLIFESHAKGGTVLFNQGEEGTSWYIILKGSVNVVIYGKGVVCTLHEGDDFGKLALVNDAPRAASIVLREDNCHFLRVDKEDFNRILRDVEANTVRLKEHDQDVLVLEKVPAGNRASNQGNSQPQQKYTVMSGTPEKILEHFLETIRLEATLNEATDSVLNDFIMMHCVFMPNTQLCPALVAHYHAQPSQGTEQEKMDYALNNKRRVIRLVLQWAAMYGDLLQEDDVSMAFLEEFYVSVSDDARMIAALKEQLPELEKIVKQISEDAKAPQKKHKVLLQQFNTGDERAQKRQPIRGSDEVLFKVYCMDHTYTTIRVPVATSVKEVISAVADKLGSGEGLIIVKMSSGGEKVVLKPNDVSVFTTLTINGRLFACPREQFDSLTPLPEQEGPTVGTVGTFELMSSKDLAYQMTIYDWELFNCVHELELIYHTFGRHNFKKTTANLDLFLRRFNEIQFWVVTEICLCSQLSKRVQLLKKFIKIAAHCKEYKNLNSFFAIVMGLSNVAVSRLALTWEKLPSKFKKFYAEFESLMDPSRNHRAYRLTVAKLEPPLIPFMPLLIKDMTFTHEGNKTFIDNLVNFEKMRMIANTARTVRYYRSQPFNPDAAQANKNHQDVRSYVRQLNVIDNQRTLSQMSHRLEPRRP
Chain of Rap guanine nucleotide exchange factor 3 (Homo sapiens) (O95398 whole entry, looked up): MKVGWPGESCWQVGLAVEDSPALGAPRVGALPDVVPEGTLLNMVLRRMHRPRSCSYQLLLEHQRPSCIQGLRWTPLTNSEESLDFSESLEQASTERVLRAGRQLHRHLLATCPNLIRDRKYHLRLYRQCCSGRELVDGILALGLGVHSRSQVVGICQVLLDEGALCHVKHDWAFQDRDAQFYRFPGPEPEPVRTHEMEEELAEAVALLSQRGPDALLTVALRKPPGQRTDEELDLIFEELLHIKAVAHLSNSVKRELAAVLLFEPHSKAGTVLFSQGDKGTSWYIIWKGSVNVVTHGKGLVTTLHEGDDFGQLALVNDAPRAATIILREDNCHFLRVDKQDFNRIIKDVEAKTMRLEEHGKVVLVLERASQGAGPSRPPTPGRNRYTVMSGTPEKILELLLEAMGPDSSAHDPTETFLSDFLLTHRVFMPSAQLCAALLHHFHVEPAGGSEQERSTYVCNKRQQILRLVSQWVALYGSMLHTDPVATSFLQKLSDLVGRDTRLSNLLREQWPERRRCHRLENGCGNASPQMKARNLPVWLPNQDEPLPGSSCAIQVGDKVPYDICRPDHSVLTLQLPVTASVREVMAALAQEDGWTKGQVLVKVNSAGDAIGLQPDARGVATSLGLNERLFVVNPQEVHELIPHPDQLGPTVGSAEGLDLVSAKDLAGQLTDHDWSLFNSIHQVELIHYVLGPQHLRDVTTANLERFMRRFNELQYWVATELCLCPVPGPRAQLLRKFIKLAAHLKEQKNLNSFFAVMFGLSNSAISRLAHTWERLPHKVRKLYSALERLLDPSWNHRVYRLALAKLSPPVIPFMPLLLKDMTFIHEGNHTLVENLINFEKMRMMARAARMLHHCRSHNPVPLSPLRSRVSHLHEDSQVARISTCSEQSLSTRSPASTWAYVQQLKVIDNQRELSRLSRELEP

CC(C(=O)O)c1ccc2c(c1)[nH]c1ccc(Cl)cc12 (stereo not given)
Potency [1]: inactive | Potency [2]: inactive | Potency [3]: inactive | Potency [4]: inactive

O=C(O)Cc1ccc(-c2ccccc2)cc1
Potency [1]: inactive | Potency [2]: inactive | Potency [4]: inactive

c1ccc(CCNc2nc(-c3ccccc3)cs2)cc1
Potency [1]: 5490 nM (active) | Potency [2]: 5490 nM (active) | Potency [5]: inactive | Potency [6]: inactive | Potency [7]: inactive | Potency [8]: inactive

CCCCCCCCCCCC(=O)[O][Sn]([CH2]CCC)([CH2]CCC)[O]C(=O)CCCCCCCCCCC
Potency [1]: inactive | Potency [2]: inactive | Potency [3]: inactive | Potency [4]: inactive

CCCSc1ccc2nc(NC(=O)OC)[nH]c2c1
Potency [1]: inactive | Potency [2]: inactive | Potency [3]: 422 nM (active) | Potency [4]: 266 nM (active)

Cc1c(Nc2ncccc2C(=O)O)cccc1C(F)(F)F
Potency [1]: inactive | Potency [2]: inactive | Potency [4]: inactive

Cc1[nH]cnc1CN1CCc2c(c3ccccc3n2C)C1=O
Potency [1]: 7760 nM (active) | Potency [2]: 1550 nM (active) | Potency [3]: inactive | Potency [4]: inactive

O=C(O)Cc1ccc2c(c1)C(=O)c1ccccc1CO2
Potency [1]: inactive | Potency [2]: inactive | Potency [3]: inactive | Potency [4]: inactive

COc1ccnc2c1CCCCC2S(=O)c1nc2ccccc2[nH]1 (stereo not given)
Potency [1]: 347 nM (active) | Potency [2]: 9770 nM (active) | Potency [3]: inactive | Potency [4]: inactive

CC(C(=O)O)c1ccc(C(=O)c2cccs2)cc1 (stereo not given)
Potency [1]: inactive | Potency [2]: 7760 nM (active) | outcome [9]: inactive

O=C(CCN1CCN(CCO)CC1)N1c2ccccc2Sc2ccc(C(F)(F)F)cc21
Potency [1]: inactive | Potency [2]: inactive | Potency [3]: inactive | Potency [4]: inactive

O=c1[nH]c2ccccc2n1CCCN1CCN(C(c2ccccc2)c2ccccc2)CC1
Potency [1]: 55 nM (active) | Potency [3]: 23700 nM (active) | Potency [4]: 23700 nM (active)

O=C1NC(O)=NC1(c1ccccc1)c1ccccc1
Potency [1]: inactive | Potency [10]: inactive

CC1(C)S[C@@H]2[C@H](NC(=O)[C@H](N)c3ccccc3)C(=O)N2[C@H]1C(=O)O
Potency [1]: inactive | Potency [3]: inactive | Potency [4]: inactive

COc1cc2c3cc1Oc1cc(ccc1O)C[C@@H]1c4c(cc(OC)c(O)c4Oc4ccc(cc4)C[C@@H]3N(C)CC2)CC[N+]1(C)C
Potency [1]: inactive | Potency [2]: inactive | Potency [3]: inactive | Potency [4]: inactive

[O-][n+]1ccccc1SSc1cccc[n+]1[O-]
Potency [1]: 1340 nM (active) | Potency [2]: 1340 nM (active) | Potency [3]: 82 nM (active) | Potency [4]: 103 nM (active)

O=Cc1ccc(O)c(O)c1O
Potency [1]: inactive | Potency [2]: inactive | Potency [4]: 16800 nM (active)

Cc1c(N)c(=O)n(-c2ccccc2)n1C
Potency [1]: inactive | Potency [3]: inactive | Potency [4]: inactive

O=C(O)[C@H](CC(=O)N1C[C@H]2CCCC[C@H]2C1)Cc1ccccc1
Potency [1]: inactive | Potency [2]: inactive | Potency [3]: inactive | Potency [4]: inactive

COC(=O)c1nc(Cl)c(Cl)nc1N
Potency [1]: inactive | Potency [2]: inactive | Potency [3]: 59.6 nM (active) | Potency [4]: 37.6 nM (active)

COC(=O)Nc1nc2ccc(C(=O)C3CC3)cc2[nH]1
Potency [1]: inactive | Potency [2]: inactive | Potency [3]: 376 nM (active) | Potency [4]: 266 nM (active)

Cc1ccc(C(=O)c2ccc(CC(=O)O)n2C)cc1
Potency [1]: inactive | Potency [2]: inactive and 15.1 µM (active) | Potency [3]: inactive | Potency [4]: inactive

CC(C(=O)O)c1ccc(C(=O)c2ccccc2)s1 (stereo not given)
Potency [1]: inactive | Potency [2]: 15500 nM (active) | Potency [3]: inactive | Potency [4]: inactive

CNC(=O)c1c(I)c(NC(=O)CCCCC(=O)Nc2c(I)c(C(=O)O)c(I)c(C(=O)NC)c2I)c(I)c(C(=O)O)c1I
Potency [1]: inactive | Potency [2]: inactive | Potency [3]: inactive | Potency [4]: inactive

O=C(O)/C=C\C(=O)O
Potency [1]: inactive | Potency [2]: inactive | Potency [3]: inactive | Potency [4]: inactive

Nc1cc(-c2ccncc2)c[nH]c1=O
Potency [1]: 12300 nM (active) | Potency [2]: 11000 nM (active) | Potency [3]: inactive | Potency [4]: inactive | Potency [5]: inactive | Potency [6]: inactive | Potency [7]: inactive | Potency [8]: inactive

CCCCC1C(=O)N(c2ccccc2)N(c2ccc(O)cc2)C1=O (stereo not given)
Potency [2]: 8710 nM (active) | Potency [3]: 531 nM (active) | Potency [4]: 531 nM (active)

Brc1cc2c(cc1[C@H]1Nc3ccccc3[C@H]3C=CC[C@H]31)OCO2
Potency [10]: inactive

CCN(CC)c1ncnc2c1ncn2[C@@H]1O[C@H](COP(=O)(O)OP(=O)(O)C(Br)(Br)P(=O)(O)O)[C@@H](O)[C@H]1O
Potency [10]: inactive

C[S+](CC[C@H](N)C(=O)O)C[C@H]1O[C@@H](n2cnc3c(N)ncnc32)[C@H](O)[C@@H]1O (stereo not given in full)
Potency [1]: inactive | outcome [11]: inactive

CCCCCCCCCCCCOCCO
Potency [2]: inactive | Potency [3]: inactive
